Test results published in paper PMC7819943, “Rice protein-binding microarrays: a tool to detect cis-acting elements near promoter regions in rice”.
The full ranking holds about 68,000 sequences; the median of “fluorescence intensity (a.u.)” is about 9,100, and the highest 2% start at about 16,000. This excerpt belongs to a sample that is enriched for the highest values.

These sequences were tested against OsWRKY34 (Oryza sativa, UniProt Q0JBA9 1-250) (assay: protein-binding microarray (RPBM); PBS, 2% BSA, 51.3 ng/ul salmon testes DNA, 50 uM zinc acetate, 200 nM TF, 25 C, 1 h; high values mean tight binding). Conditions: protein: recombinant; tags: N-terminal polyhistidine and DsRed monomer fusion (pET32a); label: CyDye5-dUTP incorporated in the synthesized complementary strand; 3' TTTTT single-stranded linker to array surface; dsDNA, one strand shown.
Summary of the method: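 Transcription factors, each fused N-terminally to a polyhistidine tag and DsRed, were expressed in E. coli BL21-CodonPlus and purified on Ni–NTA. A custom Agilent array was made double-stranded by primer extension with Cy5-dUTP and blocked with 2% BSA. It was incubated with 200 nM protein in PBS, 2% BSA, salmon testes DNA and 50 µM zinc acetate at 25 °C for 1 h, then washed. The binding signal is per-feature fluorescence intensity (arbitrary units) read on an Axon 4000B scanner.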

Sequence of OsWRKY34 (Q0JBA9 entry or part of it): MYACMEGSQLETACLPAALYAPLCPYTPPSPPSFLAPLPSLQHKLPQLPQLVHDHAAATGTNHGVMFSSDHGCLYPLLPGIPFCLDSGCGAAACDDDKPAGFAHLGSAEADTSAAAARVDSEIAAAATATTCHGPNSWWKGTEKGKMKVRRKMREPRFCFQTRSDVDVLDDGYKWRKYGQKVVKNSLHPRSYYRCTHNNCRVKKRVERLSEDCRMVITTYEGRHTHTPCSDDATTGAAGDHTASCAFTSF

| Sequence | binding signal |
| --- | --- |
| GGCTAGGTTGTGCGCGCCCTTCTCGATGTAGCAATAGCAACGGAGTCACCTAGTGCAG | 8520 fluorescence intensity (a.u.) |
| ATCACGGGATTACACAGCAAAGTAGCAAAGCTAAATTTTACGGAGTCACCTAGTGCAG | 63700 fluorescence intensity (a.u.) |
| GGGTATTGTAGTAACTTCCTGTGCACCATCGGGGTTAAGACGGAGTCACCTAGTGCAG | 10500 fluorescence intensity (a.u.) |
| GAGATGTGTCCATATTTGTAGTATTGGGTGGTATCTATTTCGGAGTCACCTAGTGCAG | 8550 fluorescence intensity (a.u.) |
| GCACACATACACATACTGACAATGATGAGTTGATGACACACGGAGTCACCTAGTGCAG | 8500 fluorescence intensity (a.u.) |
| ACCTACTCACAATCACAGAATCACATCATAACATTATTGTCGGAGTCACCTAGTGCAG | 9160 fluorescence intensity (a.u.) |
| TTCTTAACATGTTCGCATATGAAAATAGACTTATTTTTTACGGAGTCACCTAGTGCAG | 8130 fluorescence intensity (a.u.) |
| TCACCACTGCTGCTCTCGCTGCCGTCCTTGTTCTTCGCGCCGGAGTCACCTAGTGCAG | 8110 fluorescence intensity (a.u.) |
| TAACACCGTTGACTTTTTAGCTCATGTTTGACCATTCGTCCGGAGTCACCTAGTGCAG | 27400 fluorescence intensity (a.u.) |
| GAGCATTGGGTTGGGCCTTCCTTTCTTGTATTCGGCTTCTCGGAGTCACCTAGTGCAG | 16500 fluorescence intensity (a.u.) |
| CTTTTTTTTGATTTTTTTTATTTGTGGTTTGGATGTTTTTCGGAGTCACCTAGTGCAG | 9280 fluorescence intensity (a.u.) |
| AGTTTCAGTAGCCTCGCCGATCGACTTGCCACACCGCCGTCGGAGTCACCTAGTGCAG | 9260 fluorescence intensity (a.u.) |
| CCTACCCCTACCGCTCCTGCCTGCTTCGCCCGCCGCCGCCCGGAGTCACCTAGTGCAG | 8340 fluorescence intensity (a.u.) |
| ACTCTTATTGTCTTCACGTTGTCTTATCAGCCACGATCAACGGAGTCACCTAGTGCAG | 17900 fluorescence intensity (a.u.) |
| GGGGAGTTGGGATTTTTGGCGATGTGGGTTTCGTACACCGCGGAGTCACCTAGTGCAG | 9870 fluorescence intensity (a.u.) |
| CTCTCCTCTCCGGTCATCTCATATATACGTATCTATATCGCGGAGTCACCTAGTGCAG | 8520 fluorescence intensity (a.u.) |
| CCCACATCAAAACCTTGAATTTTCACAGTTTCTTGCATTTCGGAGTCACCTAGTGCAG | 9890 fluorescence intensity (a.u.) |
| TTTAAAACTAGGACCTGAGTAAATATTTTTCTTGAGTTTTCGGAGTCACCTAGTGCAG | 8040 fluorescence intensity (a.u.) |
| GTGCGAGCTGCGCCCGTGTGATGTGGGCGGGTGGGTGTTCCGGAGTCACCTAGTGCAG | 16900 fluorescence intensity (a.u.) |
| TTCGAAATGTTTAACGCCGTTGACTTTTTATCATATGTTTCGGAGTCACCTAGTGCAG | 35500 fluorescence intensity (a.u.) |
| TCCCTAAATATTTGACGCCATTGACTTTTTTAAACATGTTCGGAGTCACCTAGTGCAG | 11200 fluorescence intensity (a.u.) |
| GATCGCTCCATAAACATGCAATATATCAATTTTAACTTTTCGGAGTCACCTAGTGCAG | 8900 fluorescence intensity (a.u.) |

| Sequence | binding signal |
| --- | --- |
| TGATTTTTGTCCCACGTGGCATTGACGTGGCGCTTATGTGCGGAGTCACCTAGTGCAG | 8850 fluorescence intensity (a.u.) |
| AGAGGAGAGGAGGGTTCAGATGTGGTGGGTCTATATAGCGCGGAGTCACCTAGTGCAG | 9610 fluorescence intensity (a.u.) |
| ATTTCTGCAGACCCATTTTGCTTTTGAAACACTGCTGATTCGGAGTCACCTAGTGCAG | 9790 fluorescence intensity (a.u.) |
| ACATTTCTGTTATTCCCCGCGGACAAGTCACAACTACTTCCGGAGTCACCTAGTGCAG | 9830 fluorescence intensity (a.u.) |
| ACTGTATATCGATGGCCCACTCGGCCCGACCCGTCCCGGCCGGAGTCACCTAGTGCAG | 10600 fluorescence intensity (a.u.) |
| AACTTCGCAAGAGGCATGCTCTCCAGCCTCAATTTTCATGCGGAGTCACCTAGTGCAG | 8410 fluorescence intensity (a.u.) |
| CAACATCTTCTTTAGTTGCTCACACTTTTTCTTAGAATCACGGAGTCACCTAGTGCAG | 8340 fluorescence intensity (a.u.) |
| GCAAACTTTATTGCTCCGCGTTCTTCCTTTCTCTGTGTTTCGGAGTCACCTAGTGCAG | 8910 fluorescence intensity (a.u.) |
| CTTTCCGTCGCGTCTCGTCTTCTCATGGTTGCAACTCTCCCGGAGTCACCTAGTGCAG | 18100 fluorescence intensity (a.u.) |
| GGGCTAGTGTTTTTATGGTGTGGTTGGGGATTCAGCTTGCCGGAGTCACCTAGTGCAG | 11600 fluorescence intensity (a.u.) |
| CTGAAGTGAGGGAGGGGAGGAGGTGGTGGTGGTGGGGAAGCGGAGTCACCTAGTGCAG | 15600 fluorescence intensity (a.u.) |
| GCGGGATGGGGAGGCGGCGCCGCGAGGAGGAGGGGATGGGCGGAGTCACCTAGTGCAG | 11900 fluorescence intensity (a.u.) |
| GTTTGGGATGTCGCGGGGATTTAGGGGCGGTGGGTGGTTTCGGAGTCACCTAGTGCAG | 39300 fluorescence intensity (a.u.) |
| TCGCGTCGCGTTTCGACCTCGCGCTCTGGGTCTGGGTGTCCGGAGTCACCTAGTGCAG | 8330 fluorescence intensity (a.u.) |
| GAGGGAGTATTATCTTCTGAACATATGTTTGACCATTGGACGGAGTCACCTAGTGCAG | 8940 fluorescence intensity (a.u.) |
| GCCAACCGCATGCCGTCCCCGATGCCGCCCGCCGTCAACCCGGAGTCACCTAGTGCAG | 8290 fluorescence intensity (a.u.) |
| TCCGTTTTTTAATAGATGACGCCGTTGACTTTTTCTCACACGGAGTCACCTAGTGCAG | 31700 fluorescence intensity (a.u.) |
| GTCACTCCTACTCCCGCCACCACCGGCCCAATGGCGCCCCCGGAGTCACCTAGTGCAG | 9660 fluorescence intensity (a.u.) |
| TCTTGTTCATTTCTCTCTTGCTCCGGCTCGCCTCGCATCGCGGAGTCACCTAGTGCAG | 8300 fluorescence intensity (a.u.) |
| ATCGGGGTTGTTGTTTTTGTAGCTGCTTAAGCTTTTTATTCGGAGTCACCTAGTGCAG | 14100 fluorescence intensity (a.u.) |
| TTGACTTTTTTAAACATGTTTAACTGTTCGTCTTATTAAACGGAGTCACCTAGTGCAG | 8820 fluorescence intensity (a.u.) |
